# A selection: hits, their analogues and other compounds. The true share with any hit is near 19%.
# VP16 counter: inhibits Gal4-VP16 luciferase reporter, ROR gamma counter-screen. Drosophila S2 Gal4-VP16 UAS-luciferase, luminescence, 20 h. Potency, µM (highest dose often 53.6 µM), actives largely listed as inhibitors. hit rate 3.5% among 310,000. AID 2546;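 also: Gal4-VP16 expression switched on by copper sulfate through the metallothionein promoter; nearly all actives have a fitted effect of over 50% in size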
# DT40 TDP1 CPT: growth inhibition of DT40 Tdp1-/-;hTDP1 cells with camptothecin (screen for TDP1 inhibitors). chicken DT40 Tdp1-/-;hTDP1 cells + 20 nM CPT, ATP luminescence, 48 h. Potency, µM (highest dose often 46.2 µM), most hits filed as inhibitors. hit rate 12% among 420,000. AID 686979; also: nearly all actives have a fitted effect of over 55% in size
#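 Chicken DT40 Tdp1-/- cells complemented with human TDP1, 400 cells/well, exposed to compounds plus 20 nM camptothecin for at least 48 h at 37 C; viability read as ATP content by CellTiter-Glo luminescence.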
# TDP1 cell noCPT: qHTS for Inhibitors of human tyrosyl-DNA phosphodiesterase 1 (TDP1): qHTS in cells in absence of CPT | DT40 Tdp1-/- hTDP1 cells, no CPT, ATP luminescence, 48 h | Potency, µM (series often up to 46.2 µM), hits mostly inhibitors | hit rate 15% among 420,000; also: nearly all actives have a fitted effect of over 55% in size
#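 Camptothecin absent (DMSO only). Human TDP1-complemented DT40 knockout cells, 400 cells/well, 37 °C for minimum 48 hr; ATP measured via CellTiter-Glo, 30 min dark incubation, luminescence.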
# TDP1 block: TDP1 (human) enzyme inhibition; recombinant TDP1, AlphaScreen DNA substrate cleavage; Potency, µM (series often up to 130 µM), hits mostly inhibitors; hit rate 0.28% among 350,000; Q9NUW8; also: nearly all actives have a fitted effect of over 40% in size
#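 Here, a 5' biotin and 3' phosphotyrosine-FITC DNA oligonucleotide reports Tdp1 activity: intact substrate bridges AlphaScreen beads, while cleavage leaves a 3' phosphate and drops signal. All incubations at room temperature.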
# RORg inh: ROR gamma (mouse) transcription inhibition; P51450; Drosophila S2 Gal4-RORgamma UAS-luciferase reporter, 20 h; Potency, µM (titrated, usually from 53.6 µM), hits mostly inhibitors; hit rate 5.4% among 310,000; AID 2551; also: nearly all actives have a fitted effect of over 60% in size
# Target sequence (P51450 whole entry, looked up, the tested form may be a part): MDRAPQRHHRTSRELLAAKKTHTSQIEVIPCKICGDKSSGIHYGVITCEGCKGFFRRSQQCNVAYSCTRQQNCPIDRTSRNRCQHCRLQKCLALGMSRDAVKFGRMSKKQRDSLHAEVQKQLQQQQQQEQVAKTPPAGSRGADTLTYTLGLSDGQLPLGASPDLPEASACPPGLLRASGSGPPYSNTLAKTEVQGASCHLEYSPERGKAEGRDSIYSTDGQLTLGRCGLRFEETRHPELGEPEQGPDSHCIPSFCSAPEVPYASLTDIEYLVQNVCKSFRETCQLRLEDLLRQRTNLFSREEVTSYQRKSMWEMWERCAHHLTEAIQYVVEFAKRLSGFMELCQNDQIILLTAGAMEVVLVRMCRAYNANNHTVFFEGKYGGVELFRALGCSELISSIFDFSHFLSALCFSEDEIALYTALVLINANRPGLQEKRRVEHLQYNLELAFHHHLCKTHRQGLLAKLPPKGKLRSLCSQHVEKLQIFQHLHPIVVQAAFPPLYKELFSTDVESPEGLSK
#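 Schneider cells (Drosophila), stable Gal4 DBD–ROR gamma + UAS-luc; 1 hr cmpd preincubation; Cu2+ induction 700 uM final; 20 hr ambient; luminescence.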
# Hits are given with their value; - = inactive; ? = inconclusive; . = no result given; ! = not confirmed by another sample; [ ] = another dose, or the depositor's remark. Calls follow the shape of the dose curve; as a rule, active = well fitted curve in the direction sought with a large enough effect; inconclusive = small, poorly fitted or top-dose-only effect, or another doubt; inactive = no such curve, though single readings can be large; an effect the other way counts as inactive or inconclusive.
SMILES,VP16 counter,DT40 TDP1 CPT,TDP1 cell noCPT,TDP1 block,RORg inh
COc1cc2nc(=S)n3[nH]c(CCn4c(C)nc5ccccc54)nc3c2cc1OC,-,-,-,-,?
COc1cc(OC)cc(C(=O)N[C@H](C(=O)NC23CC4CC(CC(C4)C2)C3)C(C)C)c1,-,29µM,?,-,-
COc1ccc(Cl)cc1S(=O)(=O)N(C)CC(=O)N1CCCC1,-,-,-,.,-
O=C(NC1C2CC3CC(C2)CC1C3)C1CC1 (configuration not stated),-,?,-,-,-
O=C(/C=C/c1cccc(Br)c1)N1CCN(c2cccc(C(F)(F)F)c2)CC1,-,-,-,-,-
CNC(=S)NCCN1CCOCC1,-,-,-,-,-
CC(Oc1ccccc1)C(=O)N=C1SC2CS(=O)(=O)CC2N1Cc1ccccc1 (configuration not stated),-,-,-,-,-
O=C(Nc1nc(-c2ccncc2)cs1)c1ccco1,-,?,11.2µM,-,-[10 µM]
CCOC(=O)c1c(NC(=O)CN2CCOCC2)sc(C(=O)NC)c1C,-,-,-,-,-
Cn1cnnc1SCC(=O)Nc1nc(-c2ccccc2)cs1,-,-,?,35µM,?
O=C(Nc1ccc(-c2nc3ccccc3s2)c(OC(=O)c2ccccc2)c1)c1ccccc1,-,-,-,-,1.3µM
Cc1ccc(-c2cnn(-c3ccccc3)c2N)cc1,?,?,-,.,?
COc1ccc(C(CC(=O)Nc2ccc(C)c(C)c2)N2Cc3ccccc3C2=O)cc1OC (configuration not stated),.,14.6µM,20.6µM,-,.
CCC(c1nnnn1C(C)(C)C)N1CCN(c2cc(Cl)ccc2C)CC1 (configuration not stated),-,?,16µM,-,-
Cc1ccc(C(C)C)c(OCCn2cc(C(=O)c3ccco3)c3ccccc32)c1,.,18µM,15µM,-,.
O=[N+]([O-])c1ccccc1N/N=C/c1c[nH]c2ccccc12,?,?,?,-,-
O=C1c2ccc(Cl)cc2S(=O)(=O)c2cccc(C(=O)N3CCN(c4ccc(Cl)cn4)CC3)c21,.,13µM,16µM,-,.
N#Cc1nc(N(c2ccccc2)c2ccccc2)nc(-n2cccc2)n1,.,7.08µM,3.55µM,-,.
CCOC(=O)c1ccsc1NC(=O)CCS(=O)(=O)c1ccccc1,-,?,?,-,-
O=C(CSc1ccc2ccccc2n1)NCc1ccc2c(c1)OCO2,-,?,?,-,-
COc1cc2c(cc1OC)C(=O)N1[C@H]3c4ccccc4OC[C@@H]3[C@H](c3ccccc3)[C@]1(C)C(=O)N2,.,?,15µM,.,.
O=c1cc(-c2ccccc2)[nH]c2ccccc12,-,0.52µM,0.92µM,-,?
CN1CCC(N(C)C(=S)NC(=O)C23CC4CC(CC(C4)C2)C3)CC1,?,-,-,-,?
O=[N+]([O-])c1ccc(N/N=C/c2cccc(O)c2)cc1,-,?,20.6µM,.,-
CCc1oc2ccccc2c1C(=O)c1cc(I)c(O)c(I)c1,-,?,?,-,-[10 µM]
SMILES,VP16 counter,DT40 TDP1 CPT,TDP1 cell noCPT,TDP1 block,RORg inh
O=C(O)c1ccc(N=Nc2c(-c3ccccc3)[nH]oc2=O)cc1,-,-,-,.,-
CCC1CN(C(=O)N2CCC(C(=O)Nc3ccccc3OC)CC2)c2ccccc2O1 (configuration not stated),-,18µM,?,-,-
CCOC(=O)C1CCN(C(=O)/C=C/c2cccs2)CC1,-,-,-,-,-
Cc1ccc(S(=O)(=O)N(C)C)cc1NC(=O)C(C)OC(=O)C1CCCC1 (configuration not stated),.,-,-,.,.
Cc1c(C(=O)NCCc2ccc(Cl)cc2)sc2nc3n(c(=O)c12)CCC3,-,?,-,-,-
O=C(COC(=O)/C=C/c1ccco1)NCc1ccc2c(c1)OCO2,-,-,-,50.1µM,?
COc1ccc(NC(=O)C2OC3OC(C)(C)OC3C3OC(C)(C)OC23)cc1 (configuration not stated),-[0.365 µM],-,-,-,?
CCc1ccc(NC(=O)CSC2=Nc3ccccc3C3=NC(CC(=O)NCc4ccccc4)C(=O)N23)cc1 (configuration not stated),.,-,-,-,.
CCCCc1ccc(NC(=S)NCCN2CCOCC2)cc1,?,-,-,-,10µM
O=C(CSCc1cccc(Cl)c1)N/N=C/c1ccc(OCC(=O)N2CCCCC2)cc1,-,16µM,16µM,-,-
CCCNC(=O)N(C)C[C@@H]1Oc2cc(C#C[C@H](C)O)ccc2S(=O)(=O)N([C@H](C)CO)C[C@H]1C,.,-,-,.,.
CCOc1ccc(C(C(=O)NC2CCCC2)N(C(=O)c2snc(C(N)=O)c2N)c2cccc(O)c2)cc1 (configuration not stated),-,?,16µM,.,-
CCC(Sc1nc2nccnc2c(=O)n1Cc1ccc(Cl)cc1)C(=O)NC1CCCCC1 (configuration not stated),.,?,?,-,.
CSCC[C@H](C=O)NC(=O)[C@H](CC(C)C)NC(=O)[C@H](CC(C)C)NC(C)=O,-,18.8µM,15µM,-,11.2µM
CCNC(=S)NNC(=O)Cn1nc(C)cc1C,-,-,-,-,10µM
O=C(O)c1cccc2c1/C(=N/O)c1ccccc1-2,.,-,?,.,.
O=C(NC(=S)Nc1ccc(N2CCOCC2)cc1)c1ccc(Cl)cc1,7.08µM,-,-,-,3.98µM
COc1cccc(-c2sc3ccc(OC)cc3c2C#CC(C)(C)O)c1,.,23µM,18µM,-,.

# Screening data from PubChem.
